# In PubChem BioAssay (NCI):
# The panel holds about 83,000 compounds, 20% with a hit somewhere; the sample as a whole holds those more often.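 In brief: 96-well plates, 48 h treatment, single concentration, percent growth endpoint.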 A number with no mark means an inactive call. The source made the active and inactive calls. The calls were made as follows: active = growth percent below 10; inactive = the rest.
# Tests used:
# Test in all cases: NCI-60 one-dose screen, 48 h (100 = growth as untreated, 0 = no growth, -100 = all killed)
# Settings in all cases: 10 µM unless noted
# NCI-H23 lung = test system: NCI-H23 lung
# NCI-H226 lung = test system: NCI-H226 lung
# NCI-H322M lung = test system: NCI-H322M lung
# HOP-62 NSCLC = test system: HOP-62 NSCLC
# NCI-H460 lung = test system: NCI-H460 lung
# HOP-92 NSCLC = test system: HOP-92 NSCLC
# NCI-H522 lung = test system: NCI-H522 lung
# A549/ATCC NSCLC = test system: A549/ATCC NSCLC
# 786-0 renal = test system: 786-0 renal
# COLO 205 colon = test system: COLO 205 colon
# DU-145 prostate = test system: DU-145 prostate
# K-562 leukemia = test system: K-562 leukemia
# MDA-MB-231 breast = test system: MDA-MB-231 breast
# RXF 393 renal = test system: RXF 393 renal
# SF-268 CNS = test system: SF-268 CNS
# SF-295 CNS = test system: SF-295 CNS
# SF-539 CNS = test system: SF-539 CNS
# UACC-257 melanoma = test system: UACC-257 melanoma
# M14 melanoma = test system: M14 melanoma
# MALME-3M melanoma = test system: MALME-3M melanoma
SMILES,growth (NCI-H23 lung),growth (NCI-H226 lung),growth (NCI-H322M lung),growth (HOP-62 NSCLC),growth (NCI-H460 lung),growth (HOP-92 NSCLC),growth (NCI-H522 lung),growth (A549/ATCC NSCLC),growth (786-0 renal),growth (COLO 205 colon),growth (DU-145 prostate),growth (K-562 leukemia),growth (MDA-MB-231 breast),growth (RXF 393 renal),growth (SF-268 CNS),growth (SF-295 CNS),growth (SF-539 CNS),growth (UACC-257 melanoma),growth (M14 melanoma),growth (MALME-3M melanoma)
O=C(O)c1cccc2c1C(=O)N(c1ccc3c(c1)Cc1ccccc1-3)C2=O,122%,111%,111%,112%,117%,109%,92.3%,98.6%,107%,121%,116%,105%,113%,110%,117%,121%,110%,109%,119%,
COc1ccc2c(c1)c(-c1nc(-c3c[nH]c4ncccc34)cs1)cn2C,71.8%,80.6%,46.6%,90.4%,40.1%,60.7%,77.9%,81.7%,70.1%,83.7%,72.5%,41%,55.3%,57.2%,97%,86%,66.2%,85.1%,63.7%,
COCCNC1=C(Cl)C(=O)c2ccccc2C1=O,64.8%,95.9%,113%,117%,95.4%,137%,96.1%,88.8%,114%,110%,53.9%,99.8%,99.6%,105%,95.6%,75.1%,136%,100%,96.9%,
Cn1cc(-c2csc(-c3c[nH]c4ccccc34)n2)c2cccnc21,30.3%,60.3%,56.1%,45.5%,14.6%,49.5%,5.06% (active),40.3%,45.7%,9.57% (active),16.5%,18.9%,48.3%,12.6%,45.4%,6.62% (active),-1.15% (active),64.6%,23.8%,
COC(c1ccccc1)(c1ccccc1)c1ccccc1,95.4%,101%,102%,106%,101%,147%,116%,104%,93%,123%,108%,109%,102%,,98.5%,90.7%,102%,122%,136%,95.4%
COc1c(N)c2c(c([N+](=O)[O-])c1OC)C(=O)OC2,120%,110%,99.8%,107%,113%,92.3%,98.6%,96.1%,102%,116%,116%,119%,115%,112%,106%,107%,104%,102%,109%,
CCCC(=O)N1CCCCC1CC (stereo not given),111%,101%,127%,107%,97%,74.5%,99.9%,99.6%,104%,116%,106%,87.5%,115%,115%,,,87.5%,90.6%,114%,118%
CC(=O)O[C@H]1CC[C@@]2(C)C(=CC[C@@H]3[C@@H]2CC[C@]2(C)C(=O)N(O)C(=O)C[C@@H]32)C1,68%,107%,91.9%,68.5%,60.8%,93%,75.5%,86.9%,81.1%,112%,86.9%,49.9%,97.9%,74%,91.7%,98.9%,105%,106%,96.4%,
Cc1ccc2[nH]cc(-c3nc(-c4cn(C)c5ncccc45)cs3)c2c1,74.7%,74.2%,101%,105%,91.4%,74.6%,86.5%,75.5%,91.3%,97.9%,97.7%,59.4%,83.4%,100%,97%,77.9%,93.8%,94%,80%,
